Only some compounds are listed: those with a hit (about 2.1% of all), similar ones and a draw of the others.
PrPC TRFRET: cell surface PrPC inhibition, primary TR-FRET screen; AID 720596; TR-FRET read-out; inhibition, % at 13.8 µM; 370,000 compounds, 0.43% hits; P04156; in the data active means inhibition above about 24%; further: 0% = median of the test wells and 100% = reference compound wells
PfHsp40 yeast: compounds rescuing yeast from Plasmodium falciparum HSP40 toxicity; growth rescue, % at 12.5 µM; 340,000 compounds, 0.68% hits; S. cerevisiae expressing PfHsp40, growth rescue, ATP luminescence; in the data active means growth rescue above about 28%, passing the limit was not always enough;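 further: yeast W303a lacking pdr1 and pdr3 grown in galactose medium; growth measured after three days at 30 °C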
MazF activator: activators of E. coli MazEF toxin-antitoxin RNase. FAM/BHQ RNA-DNA oligo cleavage fluorescence, 5 h. activation, % at 20 µM. 350,000 compounds, 0.32% hits. AID 504720; in the data active means activation above about 50%
Target sequence (P0AE70 whole entry, looked up): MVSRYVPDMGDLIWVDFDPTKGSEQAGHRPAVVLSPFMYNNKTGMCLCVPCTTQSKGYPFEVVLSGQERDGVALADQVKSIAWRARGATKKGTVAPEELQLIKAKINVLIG
PrP UTR inh: inhibition of PrP 5' UTR reporter expression; cell-based PrP 5' UTR mRNA reporter, plate reader; inhibition, % (test concentration not listed); 340,000 compounds, 0.35% hits; AID 488862; in the data active means inhibition above about 52%; further: 0 = median of the neutral control wells
BJeLR viability: kills HRASV12-expressing BJeLR cells; BJeLR (HRASV12) viability, CellTiter-Glo ATP luminescence, 48 h; inhibition, % (test concentration not listed); 300,000 compounds, 0.17% hits; in the data active means inhibition above about 50%
DUSP3 inh: inhibitors of human VHR1 phosphatase (DUSP3). 290,000 compounds, 0.52% hits. inhibition, % at 13.3 µM. recombinant VHR phosphatase, pNPP absorbance. AID 1654; in the data active means inhibition above about 50%
Target sequence (P51452 whole entry, looked up): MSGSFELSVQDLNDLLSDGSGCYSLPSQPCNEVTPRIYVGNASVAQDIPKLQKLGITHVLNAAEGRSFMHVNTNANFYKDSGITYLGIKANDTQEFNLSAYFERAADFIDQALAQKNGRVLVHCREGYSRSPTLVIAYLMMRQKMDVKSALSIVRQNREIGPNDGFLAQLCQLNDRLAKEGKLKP
The depositor's hits bear a star; i = inactive; x = not tested or not shown.

SMILES	PrPC TRFRET	PfHsp40 yeast	MazF activator	PrP UTR inh	BJeLR viability	DUSP3 inh
COc1ccc(-c2oc(NC(=O)CSc3nncn3C)c(C#N)c2-c2ccc(OC)cc2)cc1	-8	44*	-17	-15	-1	-10
COC(CN(C)S(=O)(=O)c1cc2c3c(c1)CCN3C(=O)CC2)OC	1	-2	8	0	12	-15
CCc1nc2c(OCc3ccccc3C)cccn2c1N(C)C(=O)c1ccco1	0	x	x	x	x	x
S=C(NCCc1ccc(Cl)cc1)NC1CCCCC1	-4	200*	-4	-42	1	6
Cc1ccc(-c2cc(-c3ccccc3Cl)[nH]n2)c(O)c1	5	136*	9	-185	-2	-8
O=C(CN1C(=O)NC2(CCCc3ccccc32)C1=O)N1CCN(C(=O)c2ccco2)CC1 (configuration not stated)	1	-1	-3	-12	-4	54*
Cc1ccc(CNc2nc3cc(-c4ccccc4)sc3c(=O)n2C)c(C)c1	1	x	x	x	x	x
O=S(=O)(c1cc(Cl)cc(Cl)c1)N1CCC2CC1c1cc(Cl)ccc12 (configuration not stated)	-7	-2	-2	-2	x	x
CC1CC(N(C(=O)c2ccco2)c2ccccc2)c2ccccc2N1C(=O)c1ccco1 (configuration not stated)	-2	0	-3	-17	-5	-8
O=S(=O)(c1ccc(F)cc1)c1snnc1-c1ccccc1	-4	11	-2	-61	61*	-3
CCOC(=O)c1ccsc1NC(=O)c1ccco1	-1	-1	-2	-20	6	-8
CN(C)[C@@H]1C(=O)C(C(=O)NCN2CCCC2)=C(O)[C@@]2(O)C(=O)C3=C(O)c4c(O)cccc4[C@@](C)(O)C3CC12 (some centres not stated)	x	x	x	x	x	66*
COC(=O)c1ccccc1NC(=O)Cn1cnc2c(cnn2-c2ccccc2)c1=O	x	0	63*	-33	6	16
COc1ccc(-c2coc3cc(O)cc(O)c3c2=O)cc1	-1	199*	2	-84	-2	-3
COc1ccc2c(c1)c1nnc(SC)nc1n2C	-6	59*	12	-22	5	-6
Cc1ccc(S(=O)(=O)NCC2CCN(C(=O)C(=O)c3cc4ccccc4o3)CC2)cc1	1	x	x	x	x	x
CCCCCCSc1ccc([C@H]2N[C@@](C)(C(=O)OC)[C@H]3C(=O)N(C)C(=O)[C@@H]23)cc1	4	39*	10	-18	13	x
OCCOCCn1c(C2CCCN2c2nc(-c3ccc(F)cc3)cs2)nc2cc(Cl)c(Cl)cc21 (configuration not stated)	0	143*	-3	-21	-6	x
CCCN1CCCC[C@H]1C(=O)Nc1c(C)cccc1C	1	43*	2	-5	3	x
CN[C@H]1C[C@H]2O[C@@](C)([C@H]1OC)n1c3ccccc3c3c4c(c5c6ccccc6n2c5c31)C(=O)NC4	x	x	x	x	107*	16
CCc1ccc[n+](-c2nc3ccccc3nc2C(=C=[N-])C#N)c1	-12	-1	578*	-22	5	17
N/C(=N\OC(=O)CCCOc1ccc(Cl)cc1Cl)c1ccccn1	-4	2	1	-14	0	30
Cc1cc(C)c2c(c1)cc(C)c1nnc(SCC(=O)N3CCCc4ccccc43)n12	-5	0	0	-12	-16	10
Clc1ccc(CN2C3=NCCCN3c3ccccc32)cc1	-5	-1	5	-3	7	13
Cc1cnn(-c2ccccc2)c1NC(=O)COCc1ccccc1	9	x	x	x	x	x
SMILES	PrPC TRFRET	PfHsp40 yeast	MazF activator	PrP UTR inh	BJeLR viability	DUSP3 inh
COc1ccc(CN2CCC3CC2c2cc(Cl)ccc23)cc1 (configuration not stated)	-10	1	3	-18	x	x
CC12CC[C@H]3[C@@H](CCC4(O)C[C@H](O)CCC34/C=N/NC(=O)c3ccccc3Cl)C1(O)CCC2C1=CC(=O)OC1 (some centres not stated)	-3	-1	-8	-31	4	16
COc1ccc(Cl)cc1NC(=O)C/C(C)=N/NC(=O)c1ccc(O)cc1	10	4	4	-10	-4	81
Clc1ccc(N=c2ssnc2Cl)nc1	1	1	9	-34	-4	61*
CCCCc1ccc(-n2c(Cc3cccs3)n[nH]c2=S)cc1	3	305*	-3	-10	4	14
CCOCCCNC(=O)C1(O)c2cc(Br)ccc2NC(=O)N1c1ccc(CC)cc1 (configuration not stated)	-1	-1	7	-10	1	20
S=C(NCCc1ccccc1)Nc1ncccn1	-7	-1	9	-50	x	x
Cc1ccccc1-c1cnc(C(O)c2c(C)cccc2C)[nH]1 (configuration not stated)	1	x	x	x	x	x
COc1ccc(F)cc1-c1cc(C(=O)Nc2ccc(NC(C)=O)cc2)[nH]n1	11	x	x	x	x	x
COc1ccc(-c2cc(-c3ccccc3)nc(NN)n2)cc1OC	0	1	14	-13	0	54*
O=C(NCCc1ccccn1)c1ccc(NS(=O)(=O)c2ccc(F)cc2)cc1	8	3	-4	-1	-2	20
CC(=O)Nc1ccc(NC(=O)c2cccc3ccccc23)cc1	-3	-1	12	-16	-4	60*
Cc1cc(NC(=O)c2c(F)cccc2Cl)n(-c2nc3ccccc3[nH]2)n1	-2	113*	-6	-34	3	0
c1ccc(-c2nc(-c3ccccn3)no2)cc1	-7	-1	9	46	14	13
C=CCNC(=S)N(C)[C@H]1C[C@H]2c3cc(-c4ccccc4C)ccc3CCN2C[C@H]1[C@H](C)O	-1	x	x	x	x	x
C#CCn1c(=NC(=O)c2sc3ccccc3c2Cl)sc2cc(S(N)(=O)=O)ccc21	-4	0	63*	-1	4	-3
Cc1cccc(CS(=O)(=O)Cc2ccc(C(=O)NC3CCCCC3)o2)c1	-12	1	4	1	5	-9
CCOC(=O)C1CCCN(C2CC(=O)N(c3cccc(C(F)(F)F)c3)C2=O)C1 (configuration not stated)	-3	44*	8	-22	7	4
COc1ccc(C=NNc2ccc([N+](=O)[O-])cc2S(=O)(=O)Nc2ccccc2C(=O)O)cc1OC	-9	7	-12	1	x	x
COc1cccc(N2C(N)=NC(N)=NC2(C)C)c1	-5	0	-4	-22	79*	1
CCN(CC)c1ccc(N=Cc2ccc(N(CC)CC)cc2O)cc1	-2	-2	162*	-6	1	-12
CC(c1ccc2c(c1)OCO2)n1c(=S)[nH]c2ccccc2c1=O (configuration not stated)	11	75*	-2	-19	x	x
Cc1ccc(C(C)C)c(OCc2ccc(C(=O)N/N=C/c3ccc(C(=O)O)cc3)cc2)c1	7	2	-18	3	-6	7
O=C(CC1C(=O)NCCN1Cc1ccccc1)NC1CCCCC1 (configuration not stated)	-1	x	-10	x	x	x
CCC1CCCCN1S(=O)(=O)c1ccc(NC(=O)c2ccncc2)cc1 (configuration not stated)	14	0	-3	-17	17	2
O=C(N/N=C\c1cccc([N+](=O)[O-])c1O)C1COc2ccccc2O1 (configuration not stated)	-6	42*	-1	-12	13	10
O=C(Nc1ccccc1N(C(=O)c1ccco1)S(=O)(=O)c1cccs1)c1ccco1	-3	41*	3	1	0	16
Cc1ccc(C#N)c(SCc2cc3c(cc2Cl)OCO3)n1	1	1	59*	3	-4	-1

Screens (PubChem BioAssay)
